{"source": "the OligoGym collection", "data": [{"target": "HPD", "experiment": "pooled miR-30 sensor sort-seq; sequence = guide strand", "details": "shRNA", "values": [{"sequence": "TTGAACAGTGAGTTGAAGTTGC", "sensor-assay potency score (higher = more potent)": 0.599}, {"sequence": "ATGACTTCCAGGAAGAGCGTGG", "sensor-assay potency score (higher = more potent)": -0.0981}, {"sequence": "TTTGATTACATGGCTGACCACC", "sensor-assay potency score (higher = more potent)": -0.613}, {"sequence": "TACATGGCTGACCACCTCCCGG", "sensor-assay potency score (higher = more potent)": -1.66}, {"sequence": "TGTGATGATGTCTTCGGTCTTG", "sensor-assay potency score (higher = more potent)": 0.215}, {"sequence": "TGCTGCAGTAGAATGACGCGGC", "sensor-assay potency score (higher = more potent)": -0.159}, {"sequence": "TTATAGTCCACATATTCCTGGA", "sensor-assay potency score (higher = more potent)": 0.144}]}, {"target": "HS3ST2", "experiment": "pooled miR-30 sensor sort-seq; sequence = guide strand", "details": "shRNA", "values": [{"sequence": "TTATTTCACATGGACAAGCATG", "sensor-assay potency score (higher = more potent)": -1.23}, {"sequence": "TTGCTTGAACAGACTGATGAAA", "sensor-assay potency score (higher = more potent)": -0.965}, {"sequence": "TAACAGCAGAATTATGTGCTTT", "sensor-assay potency score (higher = more potent)": -0.0537}, {"sequence": "ATAATATCTATCATCATTGGAA", "sensor-assay potency score (higher = more potent)": -0.218}, {"sequence": "TTCTTGGAGAGTGTCTGCGTGT", "sensor-assay potency score (higher = more potent)": -0.361}, {"sequence": "TTGAGTGACAAAGTAGCTGGGC", "sensor-assay potency score (higher = more potent)": 0.674}, {"sequence": "TAACACAGGTAAGTGCAGGAGA", "sensor-assay potency score (higher = more potent)": -0.326}, {"sequence": "TTGATTTGCCCAAGCATCGAGG", "sensor-assay potency score (higher = more potent)": -0.341}, {"sequence": "TTGTCCGTGATGAATCTCTTAA", "sensor-assay potency score (higher = more potent)": -1.07}, {"sequence": "ATCGCTTATAATATCTATCATC", "sensor-assay potency score (higher = more potent)": -1.47}, {"sequence": "TCTTGAGTGACAAAGTAGCTGG", "sensor-assay potency score (higher = more potent)": -0.586}]}, {"target": "HS3ST4", "experiment": "pooled miR-30 sensor sort-seq; sequence = guide strand", "details": "shRNA", "values": [{"sequence": "TAAAACATCAAGTTGAAGGGTT", "sensor-assay potency score (higher = more potent)": 0.47}, {"sequence": "TTTGTCACAAAGTAACTTGGAG", "sensor-assay potency score (higher = more potent)": -0.0205}, {"sequence": "TGAGCCGTGATCATCTCGCTGG", "sensor-assay potency score (higher = more potent)": -0.131}, {"sequence": "TTTGTTGAAATAGAAATGCTTC", "sensor-assay potency score (higher = more potent)": -0.152}, {"sequence": "TTGTCACAAAGTAACTTGGAGT", "sensor-assay potency score (higher = more potent)": -0.395}, {"sequence": "TTCTTTGACAGTGTCTGCGTGT", "sensor-assay potency score (higher = more potent)": 0.364}, {"sequence": "TTTACTAGAACAATTCCTGGTT", "sensor-assay potency score (higher = more potent)": 0.821}, {"sequence": "TTTCTTTGACAGTGTCTGCGTG", "sensor-assay potency score (higher = more potent)": -0.405}, {"sequence": "TTTTACTAGAACAATTCCTGGT", "sensor-assay potency score (higher = more potent)": 0.147}, {"sequence": "TTGACAACTATTTATCCTCTGT", "sensor-assay potency score (higher = more potent)": 0.841}, {"sequence": "TTCTGTACCACTCCAACCCCTT", "sensor-assay potency score (higher = more potent)": -0.516}, {"sequence": "TTTGAGGCCTAGAAAATCCTGT", "sensor-assay potency score (higher = more potent)": 0.0519}]}, {"target": "HS6ST1", "experiment": "pooled miR-30 sensor sort-seq; sequence = guide strand", "details": "shRNA", "values": [{"sequence": "TGATGTAGTAGAACTTCCTGGG", "sensor-assay potency score (higher = more potent)": 0.812}, {"sequence": "TAGCAGGTGCACTTCTTCTGGC", "sensor-assay potency score (higher = more potent)": -0.598}, {"sequence": "TTGAACGTCCGCTCGAACAGGT", "sensor-assay potency score (higher = more potent)": -0.0201}, {"sequence": "TTGAGCTCCTCGATGCGCCGGA", "sensor-assay potency score (higher = more potent)": 0.162}, {"sequence": "TACTTCTTCTCGTAGTGGGGGT", "sensor-assay potency score (higher = more potent)": -0.105}, {"sequence": "TTTTTTTGTATGAATAACCAAA", "sensor-assay potency score (higher = more potent)": -1.12}, {"sequence": "TAGTGTGATGCATCCACCCAGG", "sensor-assay potency score (higher = more potent)": -0.887}, {"sequence": "TAGTAGAACTTCCTGGGCGTGC", "sensor-assay potency score (higher = more potent)": -0.463}, {"sequence": "ATGAGCATGAAGCACACCGAGC", "sensor-assay potency score (higher = more potent)": -1.78}, {"sequence": "TTGAGGTTGAACGTCCGCTCGA", "sensor-assay potency score (higher = more potent)": -0.171}]}]}
